# Bioassay records (PubChem BioAssay)
# Shown are actives, neighbours in structure and some others; about 8.3% of the full set was active somewhere.
# Gal4-VP16 FLuc: Gal4-VP16 reporter inhibition counter-screen; Potency, µM (highest dose often 53.6 µM), inactives show at the top dose activity, negative = inhibition, most hits filed as inhibitors; Drosophila S2 Gal4-VP16 UAS-luciferase, luminescence, 20 h; 3.5% of 310,000 active;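 note: Gal4-VP16 expression switched on by copper sulfate through the metallothionein promoter; potency is the fitted concentration of half-maximal effect; % is set by controls: 0 for no effect and ±100 for the full control effect; nearly all actives have a fitted effect of over 50% in size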
# Giardia kill: kills Giardia lamblia. activity change, % at 7.66 µM, hits read low. 0.15% of 340,000 active. Giardia lamblia trophozoite viability; in the data active = activity change below about -80%; inconclusive = between about -30% and that limit;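 note: parasites exposed to compound for two days anaerobically before the ATP read; % is set by controls: 0 for no effect and ±100 for the full control effect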
#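 Trophozoite viability was measured as ATP-dependent luminescence, read 15-30 min after reagent addition. Before that, parasites at 100 cells/well were exposed to compounds for 48 h, anaerobically, at 37 deg C.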
# MCF10A rerep: inducers of DNA re-replication in MCF 10A breast cells | AID 624296 | Potency, µM (titrated, usually from 46.1 µM), for the others: top-dose activity, positive = re-replication, most hits filed as activators | MCF 10A DNA re-replication, Hoechst nuclear intensity, 48 h | 2.9% of 350,000 active; note: potency is the fitted concentration of half-maximal effect; % of control where 0% means no effect; nearly all actives have a fitted effect of over 50% in size
# Chronic BCR inh: blocks chronic active B-cell receptor signaling; Potency, µM (highest dose often 46.1 µM), without a hit: at the top dose activity change, negative = inhibition, usual class: inhibitors; AID 493014; 0.05% of 340,000 active; ABC-DLBCL IkBa-CBG/CBR reporter, luminescence ratio, 4 h; active = well fitted inhibition curve with a large enough effect in the signal ratio, with a control signal flat, not every such curve was filed as active; inconclusive = small, poorly fitted or top-dose-only effect, or effect the other way, or a change in a side signal; the % refers to the signal ratio;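 note: potency is the fitted concentration of half-maximal effect; plate controls were basal doxycycline-induced cells for no effect and cells given 10 µM MG132 for full effect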
#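 TMD8 human ABC-DLBCL cells with doxycycline-inducible IκBα–green luciferase fusion and unfused red luciferase, in 0.5% FBS medium; compounds up to 46 uM, 4 h at 37C. Green/red luminescence ratio, filter-overlap corrected, fitted to concentration-response curves.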
# SW480 rereplic: DNA re-replication induction in SW480 cells; SW480 DNA re-replication, Hoechst DNA content imaging, 48 h; Potency, µM (doses to about 46.1 µM), for inactives: top-dose re-replication activation, usual class: activators; 1.8% of 340,000 active; note: potency is the fitted concentration of half-maximal effect; % of control where 0% means no effect; nearly all actives have a fitted effect of over 55% in size
#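 First, 250 cells per well were seeded. Next, compound or vehicle (23 nL) was pinned in, plates sat 48 hr at 37 C. Finally Hoechst was added for 40 min before fluorescence scanning.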
# RORgamma inh: inhibitors of mouse ROR gamma transcriptional activity. P51450. Potency, µM (highest dose often 53.6 µM), inactives show at the highest dose activity change, negative = inhibition, usual class: inhibitors. 5.4% of 310,000 active. Drosophila S2 Gal4-RORgamma UAS-luciferase reporter, 20 h. AID 2551; note: potency is the fitted concentration of half-maximal effect; % is set by controls: 0 for no effect and ±100 for the full control effect; nearly all actives have a fitted effect of over 60% in size
# Target sequence (P51450 whole entry, looked up, the tested form may be a part): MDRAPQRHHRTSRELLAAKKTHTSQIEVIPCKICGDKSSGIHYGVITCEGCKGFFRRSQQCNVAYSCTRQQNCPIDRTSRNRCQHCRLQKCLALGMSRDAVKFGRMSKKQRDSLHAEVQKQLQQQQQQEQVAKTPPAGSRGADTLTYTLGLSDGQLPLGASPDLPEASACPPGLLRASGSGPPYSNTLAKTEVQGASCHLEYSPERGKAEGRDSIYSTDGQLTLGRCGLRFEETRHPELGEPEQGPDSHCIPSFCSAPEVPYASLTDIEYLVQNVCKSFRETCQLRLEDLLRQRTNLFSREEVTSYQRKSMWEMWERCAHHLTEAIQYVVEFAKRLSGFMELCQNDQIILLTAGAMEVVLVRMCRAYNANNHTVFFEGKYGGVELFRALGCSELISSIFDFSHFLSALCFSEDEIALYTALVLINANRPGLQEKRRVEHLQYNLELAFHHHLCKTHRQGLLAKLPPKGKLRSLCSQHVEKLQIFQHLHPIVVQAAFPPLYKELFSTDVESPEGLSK
#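 Stable Schneider cell line, Gal4 DNA-binding domain fused to ROR gamma, UAS-luciferase. Cmpd 1 hr RT → CuSO4 700 uM final → 20 hr RT → luciferase reagent 10 min → luminescence.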
# * hit, by the source's call; ? = inconclusive; · = no result given; [ ] = another dose, or the depositor's remark. Unless noted, calls come from the whole dose curve; as a rule, active = well fitted curve in the direction sought with a large enough effect; inconclusive = small, poorly fitted or top-dose-only effect, or another doubt; inactive = no such curve, though single readings can be large; an effect the other way counts as inactive or inconclusive.
SMILES,Gal4-VP16 FLuc,Giardia kill,MCF10A rerep,Chronic BCR inh,SW480 rereplic,RORgamma inh
Cc1ccc2nc(-c3ccccc3O)c(Nc3ccc4c(c3)OCCO4)n2c1,-23%,2,7%,?,?,18µM*
O=C(N/N=C/c1cn(-c2ccccc2)nc1-c1ccc(F)cc1)c1ccc2c(c1)OCO2,?,-4,-2%,?,1%,2.2µM*
COc1ccc(NC(=S)Nc2ccc3nsnc3c2)cc1,5.6µM*,5,22%,-1%,6%,10µM*
CCN(CC(=O)Nc1cc(Cl)ccc1C)C(=O)C1CC(=O)N(Cc2ccccc2)C1 (configuration not stated),·,1,?,9%,0.16µM*,·
COC(=O)C1=C(C)N(C)C(C)=C(C(=O)OC)C1c1ccc(Cl)cc1,14%,-13,17%,-18%,2%,-25%
CCCC(O)(CCC)C(=O)NN(C(=O)CCl)c1ccccc1,-20%,-20,15µM*,?,?,?
N/C(=N\OC(=O)c1ccccc1[N+](=O)[O-])c1ccccn1,7%,-12,12%,?,?,23%
COc1cc(/C=N/NC(=O)c2cc(C34CC5CC(CC(C5)C3)C4)[nH]n2)ccc1O,0%,13,1.3µM*,2%,0%,-1%
O=C(CC1Sc2ncnn2C1=O)Nc1ccc(Br)cc1 (configuration not stated),25µM*,-7,?,0%,?,?
COC(=O)CNC(=O)c1ccc(NS(=O)(=O)c2cc([N+](=O)[O-])ccc2Cl)cc1,5%,-4,-1%,12%,1%,17%
Cc1nc(S/C(=C/c2ccc(-c3ccc(C(=O)O)cc3)o2)C(=O)O)n[nH]1,-7%,-11,-6%,?,-15%,-13%
Cc1cccc(NC(=O)C2CCCN(S(=O)(=O)c3cccc4nsnc34)C2)c1 (configuration not stated),-8%,30,15µM*,-11%,?,15%
CCc1n[nH]c(=S)n1/N=C/c1ccc(N(C)c2ccccc2)cc1,?,-5,?,-1%,-3%,4.5µM*
CN(Cc1ccccc1)C(=O)C1CCN(S(=O)(=O)c2cccc3nsnc23)CC1,-15%,1,20%,6%,21µM*,5%
O=C1N/C(=C\c2ccc(N3CCOCC3)c(F)c2)C(=O)N1Cc1ccccc1,-10%,12,?,3%,-5%,10%
O=C(NCC(c1cccs1)S(=O)(=O)c1cccs1)c1ccccc1 (configuration not stated),·,·,·,0%,·,·
C=CCn1c(SCC(=O)Nc2ccc(-c3nc4ccc(C)cc4s3)cc2)nnc1-c1ccncc1,6%,3,11%,0%,3%,8%
Cc1cc(C)c(OCC(=O)N(Cc2ccc(N(C)C)cc2)C2CCS(=O)(=O)C2)c(C)c1 (configuration not stated),-7%,5,15%,-7%,7%,13%
CCN(CC(=O)Nc1ccc2c(c1)OCCO2)CC(=O)Nc1ccc(C)c(S(=O)(=O)N(C)C)c1,·,11,3%,-7%,2%,·
Cc1ccc(S(=O)(=O)/N=C(\N)Nc2nc(C)c3ccccc3n2)cc1,-15%,-16,?,-9%,-79%,23%
Cc1ccc(-n2c(C)n[nH]c2=S)cc1C,?,2,-4%,3%,-4%,11µM*
O=C(N/N=C/c1cc(Cl)cc([N+](=O)[O-])c1O)c1cc(-c2ccccn2)nc2ccccc12,10µM*,-2,6%,-3%,?,5.6µM*
CCCCn1nc2cc(C(=O)NCC34CC5CC(CC(C5)C3)C4)ccc2c1OC,-12%,-22,-9%,1%,-11%[9.22 µM],0%
CCCc1noc(-c2cccc([N+](=O)[O-])c2)n1,11%,-29,-2%,11%,-1%,1%
CC(=O)N1CCN(S(=O)(=O)c2cccc(C(=O)NNC(=O)COc3ccc(F)cc3)c2)CC1,·,-1,-3%,-1%,-3%,·
SMILES,Gal4-VP16 FLuc,Giardia kill,MCF10A rerep,Chronic BCR inh,SW480 rereplic,RORgamma inh
COc1ccccc1CNC(=O)CSC1=NCCS1,20%,-17,?,-4%,?,0%
Cc1ccc(C(=O)NCCC(=O)NCc2ccco2)cc1,-2%,15,-2%,-2%,2%,-4%
COc1cc(CNn2c(C)n[nH]c2=S)cc(Cl)c1OCc1ccc(F)cc1,?,0,-7%,?,-10%,?
Cc1ccc(C2=NC3(CCCC3)NC2=S)cc1,7.9µM*,7,12%,1%,1%,2.5µM*
CCN1CCCc2cc(CN(CCN3CCOCC3)C(=S)Nc3cccc(Cl)c3)ccc21,-2%[10 µM],16,?,1%,13%,7.1µM*
CC(=O)Oc1ccccc1/C=C/c1nc2ccccc2c(=O)o1,10µM*,?,1%,?,4%,8.9µM*
O=C1c2cccnc2C(=O)N1Cc1ccc(S(=O)(=O)N2CCN(c3ccc(Cl)cc3)CC2)cc1,-14%,28,-19%,4%,-4%,-25%
CCOC(=O)C(=O)N1CCN(CC)CC1,-12%,9,6%,-2%,-4%,12%
CCc1cc(-c2n[nH]c(C)c2-c2nc(C)cs2)c(O)cc1OC,?,27,26%,23%,-5%,13µM*
C=CCNC(=S)Nc1ccc2nsnc2c1,6%,6,17%,3%,0%,-32%
COc1ccc(C(OC(=O)c2ccco2)C(=O)NC(C)(C)C)cc1 (configuration not stated),-3%,27,2%,1%,-2%,-7%
O=C1NC[C@@H](c2ccccc2)OC(=O)[C@@H](Cc2ccc(F)cc2)CC/C=C/C[C@H]1CC(=O)N(CCO)Cc1ccccc1,·,-22,?,·,4.6µM*,·
Cc1ccc(-c2cc(C(=O)Nc3nccs3)c3ccccc3n2)c(C)c1,6.3µM*,-6,?,?,5%,4.5µM*
Cc1sc(NC(=S)NC(=O)CCc2ccccc2)c(C(N)=O)c1C,-9%,-11,0.13µM*,?,0.29µM*,-10%
O=S1(=O)CCC(N=Nc2c(O)n(Cc3ccccc3)c3ccccc23)C1 (configuration not stated),9%,22,1%,?,2%,39%
O=C(NC(=S)N1CCN(c2nc(-c3ccccc3)cs2)CC1)c1cccnc1,0.0079µM*,-8,?,?,?,0.11µM*
Cc1cccc(C(=O)NNC(=O)c2c(-c3ccccc3Cl)noc2C)c1O,-26%,10,-2%,4%,?,10µM*
Cc1ccccc1-c1cn(-c2ccccc2)c(=S)[nH]1,10µM*,-4,5%,?,-1%,3.2µM*
